Among all 350,000 compounds or so, about 1,300 (0.37%) were called active. Only a selection was taken, and actives are over-represented in it overall. Unmarked numbers belong to inactive results. Rule as the data show it: active = response mostly above about 7.3% (no sharp cut-off); inactive = mostly below about 5.4%.

The experiment can be described thus: regulators of yeast V-ATPase proton pumping, primary screen, pHLuorin cytosolic pH fluorescence (AID 504577). Also: actives read high. The conditions noted are these: S. cerevisiae, at 10 µM, stronger effect = higher value.
For `Cc1cccc(C(=O)Nc2ccc3c(c2)C(=O)N(CC(C)C)C3=O)c1`, the response was -0.72%.

`N/C(=N\OC(=O)c1ccc([N+](=O)[O-])cc1)c1ccccn1`: the response is -2.74%.

With `O=C(c1cccs1)N1C[C@H](n2cc(C3CC3)nn2)[C@@H](O)C[C@@H]1c1ccccc1`, the response was -2.35%.

For the compound `O=C(Nc1ccncc1)c1ccccc1[N+](=O)[O-]`, the response was 1.22%.

Consider `O=C(c1ccc(=O)oc1)N1CCC(C(O)(c2ccccc2)c2ccccc2)CC1`, for which the response was 2.64%.

In the case of `CCOc1ccccc1NC(=O)C1CCN(S(=O)(=O)c2c(C)nn(C)c2C)CC1`, the response was -3.78%.

For `O=C(CNC(=O)c1ccccc1Br)NNC(=O)c1cccs1`, the response is -0.51%.

Take `CCSCc1nc(N)nc(NCCc2ccccc2)n1`: the response was -0.9%.

Consider `O=C(CCCN1C(=O)c2ccccc2C1=O)Oc1ccc(Cl)cc1`, for which the response was 8.16%.

Consider `Nc1cc(N)nc(SCC(=O)Nc2cccc(S(=O)(=O)N3CCCCC3)c2)n1`, for which the response is 5.46%.

With `O=C(CNC(=O)c1cc(S(=O)(=O)N2CCOCC2)ccc1N1CCCC1)Nc1ccc(F)c(F)c1`, the response is -1.89%.

For the compound `CC(C)c1ccc(OCC(O)CN2CCN(c3ccccn3)CC2)cc1` (stereo not drawn), the response was 1.79%.

For `CSc1sc(C)cc1C1C(C#N)=C(N)N(c2cccnc2)C2=C1C(=O)CCC2` (stereo not drawn), the response was -0.16%.

With `OC(COc1cccc2ccccc12)CN1CCN(c2ccccn2)CC1` (stereo not drawn), the response was 16.7% (active).

For the compound `Cc1ccc2nc(-c3ccncc3)cc(C(=O)Nc3ccc(OC(F)F)cc3)c2c1`, the response was 11.1% (active).

On to `CC1=C/C(=N\OS(=O)(=O)c2ccccc2)C=CC1=O`, for which the response was 32.8% (active).

Turning to `Cc1cc(=O)oc2c(C)c(OCC(=O)NCCN3CCOCC3)ccc12`, the response is 1.98%.

Consider `O=C(CSc1nnc(SCc2ccc(Cl)cc2)s1)N/N=C/c1ccccc1Cl`, for which the response was -0.5%.

For the compound `CCCc1cc(=O)oc2cc(OCC(=O)Nc3ccc(CN4CCOCC4)cc3)c(Cl)cc12`, the response is -2.48%.

Turning to `COc1ccc(CCc2nc(-c3cccs3)no2)cc1`, the response is 1.75%.

As for `COc1cc(=O)[nH]c(=O)n1C(=O)Cc1ccccc1`, the response was -1.96%.

As to `COc1ccccc1CNC(=O)COc1ccc(C)nc1[N+](=O)[O-]`, the response is -0.89%.

As for `O=C(C1=C[C@H](C2CC2)C[C@H](OCc2ccc(CO)cc2)O1)N1CCN(Cc2ccccc2)CC1`, the response is 10.9% (active).

Take `Cc1ccccc1NC(=O)N1CCCC1C(=O)NCc1ccccc1` (stereo not drawn): the response is -1.65%.

With `CC(=O)C(CC(=O)N1CCCC1)C(=O)Nc1ccc(Cl)cc1` (stereo not drawn), the response was 1.4%.

`CN(CC(=O)N1CCN(c2ccccc2)CC1)S(=O)(=O)c1cccs1`: the response was -1.07%.

`CC(=O)C1=C(C)NC(=O)NC1c1cc(Br)ccc1OCC#N` (stereo not drawn): the response was 1.72%.

Consider `O=C(Nc1ccc(N2CCOCC2)cc1)c1ccc(-c2ccccc2[N+](=O)[O-])o1`, for which the response is -1.06%.

As for `CCOC(=O)N1CCN(CC(=O)n2c(C)c(C)c3ccccc32)CC1`, the response is 12.8% (active).

Turning to `O=C1CC(c2ccccc2)C(=O)N1c1cccc(O)c1` (stereo not drawn), the response was -0.89%.

On to `CN1CCNC(=O)C1CC(=O)NCCC1=CCCCC1` (stereo not drawn), for which the response is 1.15%.

In the case of `Cc1ccc(C(=O)Nc2nc3ccc(Cl)cc3s2)o1`, the response is 20.1% (active).

As for `CNC(=O)c1csc(-c2ccccc2)n1`, the response is -0.68%.

On to `Brc1cnc(N2CCCC2)nc1N1CCCCC1`, for which the response was -0.57%.

Take `Cc1cc(CO)nn1-c1ccc([N+](=O)[O-])cc1`: the response was 15.4% (active).

On to `CCOC(=O)CNC(=O)CSc1nc2cccnc2n1CC`, for which the response was 4.49%.

With `COc1ccc(CN2CCCC(C(=O)c3ccc(Cl)cc3)C2)cc1Cn1cncn1` (stereo not drawn), the response is -2.81%.

Consider `CCCCNC(=O)c1c[nH]c2ccc(S(=O)(=O)Nc3ccc(OCC)cc3)cc2c1=O`, for which the response was -0.54%.

As for `O=C(NC1CCN(Cc2ccccc2)CC1)c1cc(Br)c(Br)[nH]1`, the response was 10.4% (active).

For `COc1ccc(NC(=O)CCC(=O)Nc2nnc(C3CCCCC3)s2)cc1`, the response was -2.38%.

As for `CCc1ccc(CNC(=O)CCc2nc(-c3cccs3)no2)cc1`, the response was 10.8% (active).

Take `CCCc1nc(SCC(=O)N2CCCC2)c2c(=O)n(C)c(=O)n(C)c2n1`: the response was 3.73%.

On to `Cc1cc(C(C)(C)C)cc(S(=O)(=O)Nc2ccc(C(=O)O)cc2)c1C`, for which the response was -1.72%.

Turning to `CN(C)S(=O)(=O)c1ccc(N2CCCC2=O)c([N+](=O)[O-])c1`, the response is -0.02%.

`CCCC[C@@H]1CN=C(N)N1CCCC`: the response is -0.58%.

Take `C=CC[C@H](CC(=O)NCCO)C(=O)N[C@@H](COC(=O)[C@@H](CC=C)Cc1ccc(F)cc1)Cc1c[nH]c2ccccc12`: the response was 7.71%.

Turning to `CCSC1=NCCN1C(=O)c1ccc(S(=O)(=O)N(CC)CC)cc1`, the response is 2.02%.

With `NC(CSC1(c2ccccc2)c2ccccc2-c2ccccc21)C(=O)O` (stereo not drawn), the response was -2.21%.

With `CCCC[C@@H]1CN=C(N)N1CCc1cc(C(F)(F)F)cc(C(F)(F)F)c1`, the response was 14.3% (active).

For `COc1ccc(N2CCN(C(=O)/C(C#N)=C/c3ccccc3)CC2)cc1`, the response is 24.1% (active).

Consider `Cc1cc(=O)[nH]c(SCC(N)=O)c1C#N`, for which the response is 23.4% (active).

Turning to `Cc1csc(NC(=O)CSc2nc(=O)cc(N)n2-c2ccc(F)cc2)n1`, the response is 1.91%.

Take `CCN(CC(=O)Nc1c(F)cccc1F)C(=O)c1ccc(-c2ccc(C(C)=O)cc2)o1`: the response is 0.89%.

Take `CCOc1ccc(CCNC(=O)Nc2ccccc2)cc1OCC`: the response is -3.89%.

Regarding `CC(C)(C)c1cnnn1-c1ccc([N+](=O)[O-])cc1`, the response is 1.62%.

Take `O=C1CC(c2ccccc2)C(=O)N2C(=O)CC(c3ccccc3)C(=O)N12` (stereo not drawn): the response is -1.7%.

For `CCCOc1ccc(C2=CSC3=NCCN23)cc1Cl`, the response was -2.58%.

On to `Cc1c(C)c(C)c(S(=O)(=O)N2CCC3(CC2)OCCO3)c(C)c1C`, for which the response was -4.64%.

These data come from PubChem BioAssay AID504577 (NMMLSC, 2011).
